Values joined by “and” are separate entries in the source; they are usually repeats but may differ in a detail not shown here. Equal values may be shown once. Records with an inconclusive call do not appear. The source holds several records for some structures; these can differ, active in one and inactive in another. Active and inactive are the calls of the source. Unless noted, calls follow the shape of the dose curve; as a rule, active = well fitted curve in the direction sought with a large enough effect in the repeat runs; inconclusive = weak or mixed curves; inactive = no such curve, though single readings can be large; an effect the other way counts as inactive or inconclusive.

In assay [1] the target is Retinoic acid receptor RXR-alpha (Homo sapiens) (UniProt P19793). As to the kind of experiment: qHTS assay to identify small molecule agonists of the RXR signaling pathway (AID 1159527; calls by dose curve; also: nearly all actives have a fitted effect of over 35% in size; also: potency is read from the fitted curve at half-maximal effect). The essentials:
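Agonist-mode beta-lactamase reporter assay: HEK 293T RXR-alpha-UAS-bla cells treated 16 hr at 37 C with compounds, 9-cis retinoic acid as positive control. LiveBLAzer FRET substrate, 405 nm excitation, 460/530 nm emission.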
(In general: qHTS replaces the single test concentration by a dilution series.)

Assay [2] can be described thus: qHTS assay to identify small molecule agonists of the RXR signaling pathway - cell viability counter screen (AID 1159529). Also: series mostly up to about 77 µM; nearly all actives have a fitted effect of over 50% in size. The essentials: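 CellTiter-Glo luminescence gave viability in the wells also read for beta-lactamase. Cells (RXR-alpha-UAS-bla HEK 293T, 2% charcoal-stripped FBS medium) had 5 hr plating, then 16 hr compound exposure at 37 C; tetraoctyl ammonium bromide served as positive control.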

Assay [3] in a line: qHTS assay to identify small molecule antagonists of the retinoid acid receptor (RAR) signaling pathway - cell viability counter screen (AID 1159551). Also: nearly all actives have a fitted effect of over 35% in size. The method, boiled down:
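Measured by luminescent ATP detection, viability reflects C3RL4 cells treated 6 h at 37 C with test chemicals in the presence of 1 uM (final) retinol.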

Assay [4] can be described thus: qHTS assay to identify small molecule antagonists of the retinoic acid receptor (RAR) signaling pathway (AID 1159552; also: nearly all actives have a fitted effect of over 50% in size). The essentials:
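Luminescent RARE reporter read-out in C3RL4 cells: 6 hr co-treatment at 37 C of test compounds with retinol at 1 uM final. Cells plated overnight beforehand; luciferase reagent incubated 30 min at room temperature before reading.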

Assay [5] is described as follows: qHTS assay to identify small molecule agonists of the retinoic acid receptor (RAR) signaling pathway (AID 1159553). Also: potency is read from the fitted curve at half-maximal effect. The method, boiled down: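 6 hr compound exposure (DMSO vehicle) of overnight-plated C3RL4 RARE-luc cells at 37 C; luminescence quantified after 30 min RT with luciferase reagent.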
Assay [6] can be described thus: qHTS assay to identify small molecule antagonists of the estrogen related receptor (ERR) signaling pathway from Tox21 library - cell viability counter screen (AID 1224834). Also: nearly all actives have a fitted effect of over 30% in size. The method, boiled down: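 Seeded ERR cells were rested 6 h at 37 C/5% CO2 before compounds, positive and negative controls or DMSO were added. Incubation continued for 17.5 h, and viability was then quantified by CellTiter-Fluor fluorescence.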

The target of assay [7] is Luciferin 4-monooxygenase (Photinus pyralis) (UniProt P08659). As to the kind of experiment: qHTS assay to identify small molecule inhibitors of firefly luciferase (AID 1224835). Also: nearly all actives have a fitted effect of over 25% in size. Also: potency is read from the fitted curve at half-maximal effect. The essentials:
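Biochemical qHTS: compounds run as interplate titrations against purified firefly enzyme, with D-luciferin and ATP each at its KM concentration. Light output recorded by CCD imaging.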

Assay [8] is described as follows: qHTS assay to identify small molecule antagonists of the constitutive androstane receptor (CAR) signaling pathway - cell viability counter screen (AID 1224837). Also: series mostly up to about 92 µM; nearly all actives have a fitted effect of over 45% in size. The essentials: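 To flag cytotoxic false antagonists, HepG2 hCAR/CYP2B6-2.2kb cells were treated 23 hr with 15-concentration compound series and 50 nM CITCO at 37 C/5% CO2; CellTiter-Fluor fluorescence was the measured end point.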

Assay [9] concerns the target Nuclear receptor subfamily 1 group I member 3 (Homo sapiens) (UniProt Q14994). As to the kind of experiment: qHTS assay to identify small molecule antagonists of the constitutive androstane receptor (CAR) signaling pathway (AID 1224838).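 Also: HepG2 cells stably expressing hCAR with CYP2B6 luciferase reporter stimulated by CITCO; nearly all actives have a fitted effect of over 40% in size.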 Also: potency is read from the fitted curve at half-maximal effect. The method, boiled down: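 Human hepatoma HepG2 cells expressing hCAR and a CYP2B6 promoter (2.2 kb) luciferase construct; compound titration (15 points) with 50 nM CITCO final, 24 h at 37 C/5% CO2; luminescence via ONE-Glo after 30 min at room temperature.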

Assay [10] shares this target. As to the kind of experiment: qHTS assay to identify small molecule agonists of the constitutive androstane receptor (CAR) signaling pathway (AID 1224839). Also: nearly all actives have a fitted effect of over 15% in size. Also: potency is read from the fitted curve at half-maximal effect. The essentials: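 Luminescent ONE-Glo read-out after 24 hr, 37 C exposure of double-stable HepG2-CYP2B6-hCAR reporter cells to a 15-point compound series, in the presence of 0.75 uM PK11195 (final).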
A short description of assay [11]: qHTS assay to identify small molecule antagonists of the estrogen related receptor signaling pathway with the pleiotropic PPARgamma coactivator (PGC) from Tox21 10K library - cell viability counter screen (AID 1224840; active = well fitted cell-killing curve with a large enough effect in the repeat runs, not every such curve was filed as active; also: nearly all actives have a fitted effect of over 40% in size). The essentials: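 Seeded PGC/ERR cells (2,000/well, 6 h, 37 C/5% CO2) get compound by pin tool; 17.5 h incubation at 37 C; CellTiter-Fluor added, 30 min, fluorescence measured.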

The nature of assay [12]: qHTS assay to identify small molecule antagonists of the estrogen related receptor signaling pathway with the pleiotropic PPARgamma coactivator (PGC) from Tox21 10K library (AID 1224841; call rule not given here; also: series mostly up to about 92 µM; actives are mostly falling curves and most rising ones were filed inactive; nearly all actives have a fitted effect of over 50% in size). The essentials: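 Test chemicals dissolved in DMSO were applied to pre-incubated (6 h) PGC/ERR cells at 2,000 cells/well for an 18 h, 37 C treatment; reporter luminescence was then read using One-Glo.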

A short description of assay [13]: qHTS assay to identify small molecule agonists of the estrogen related receptor signaling pathway with the pleiotropic PPARgamma coactivator (PGC) from Tox21 10K library (AID 1224842). Also: nearly all actives have a fitted effect of over 15% in size. The essentials: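 PGC/ERR reporter cell line, 2,000 cells per well, incubated 6 h at 37 C before 23 nL compound in DMSO was added. After 18 h at 37 C, One-Glo luminescence read following 30 min at room temperature.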

Assay [14] can be described thus: qHTS assay to identify small molecule agonists of the constitutive androstane receptor (CAR) signaling pathway - cell viability counter screen (AID 1224836). Also: series mostly up to about 92 µM; nearly all actives have a fitted effect of over 45% in size. The method, boiled down: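 Cell viability multiplexed with the CAR agonist screen: CellTiter-Fluor fluorescence after 23 hr at 37 C. HepG2-CYP2B6-hCAR cells got compounds at 15 concentrations with PK11195 at 0.75 uM final.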

Nuclear receptor subfamily 1 group I member 3 (Homo sapiens), sequence (Q14994 whole entry, looked up): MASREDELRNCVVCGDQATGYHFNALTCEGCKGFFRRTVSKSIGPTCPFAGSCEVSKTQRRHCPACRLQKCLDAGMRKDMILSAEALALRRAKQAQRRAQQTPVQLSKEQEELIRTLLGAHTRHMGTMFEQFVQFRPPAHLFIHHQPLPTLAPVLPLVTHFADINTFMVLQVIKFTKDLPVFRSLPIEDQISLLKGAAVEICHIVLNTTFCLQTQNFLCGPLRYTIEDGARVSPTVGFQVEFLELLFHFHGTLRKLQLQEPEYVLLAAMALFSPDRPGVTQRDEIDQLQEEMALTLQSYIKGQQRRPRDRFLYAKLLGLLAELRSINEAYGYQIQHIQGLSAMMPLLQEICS
Retinoic acid receptor RXR-alpha (Homo sapiens), sequence (P19793 whole entry, looked up): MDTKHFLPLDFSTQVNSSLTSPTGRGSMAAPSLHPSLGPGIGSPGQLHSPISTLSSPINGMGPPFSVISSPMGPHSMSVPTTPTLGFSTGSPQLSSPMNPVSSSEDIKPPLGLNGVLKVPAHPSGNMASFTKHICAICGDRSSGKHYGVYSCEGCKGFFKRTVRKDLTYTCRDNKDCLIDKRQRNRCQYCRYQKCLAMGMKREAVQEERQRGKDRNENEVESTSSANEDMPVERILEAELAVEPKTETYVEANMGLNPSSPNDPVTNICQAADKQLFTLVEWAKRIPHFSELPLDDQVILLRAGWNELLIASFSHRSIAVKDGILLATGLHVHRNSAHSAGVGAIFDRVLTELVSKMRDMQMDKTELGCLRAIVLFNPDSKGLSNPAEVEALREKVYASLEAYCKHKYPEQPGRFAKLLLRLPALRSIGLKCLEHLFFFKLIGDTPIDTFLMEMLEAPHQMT
Luciferin 4-monooxygenase (Photinus pyralis), sequence (P08659 whole entry, looked up): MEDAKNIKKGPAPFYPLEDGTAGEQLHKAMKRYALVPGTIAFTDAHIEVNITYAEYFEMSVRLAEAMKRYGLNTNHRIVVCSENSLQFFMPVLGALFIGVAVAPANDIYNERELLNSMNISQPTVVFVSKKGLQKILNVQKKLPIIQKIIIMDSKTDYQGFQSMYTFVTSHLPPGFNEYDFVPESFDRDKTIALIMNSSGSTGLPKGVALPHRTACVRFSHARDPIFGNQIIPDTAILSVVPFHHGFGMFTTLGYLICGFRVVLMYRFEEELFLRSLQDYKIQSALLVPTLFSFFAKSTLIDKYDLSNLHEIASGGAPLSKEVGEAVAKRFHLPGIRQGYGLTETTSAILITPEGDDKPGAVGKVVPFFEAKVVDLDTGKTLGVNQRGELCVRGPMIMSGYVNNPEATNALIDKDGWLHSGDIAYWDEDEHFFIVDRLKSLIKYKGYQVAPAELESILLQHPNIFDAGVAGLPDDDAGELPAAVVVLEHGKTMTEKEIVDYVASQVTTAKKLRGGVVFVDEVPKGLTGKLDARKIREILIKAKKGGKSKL

As for `O=[N+]([O-])c1ccc(Cl)c(Cl)c1`, the Potency entry in assay [1], in assay [4], in [5], in assay [6], in [7] and in [8] was “inactive” throughout. Also, the Potency result in assay [9], in assay [10], in assay [11], in assay [12] and in assay [13] was “inactive” throughout. The compound was classed as inactive in assay [2] and in assay [3].
With `Cc1ccc(O)c(C)c1`, the Potency entry in assay [1], in assay [4], in assay [5], in assay [6], in [7] and in assay [14] was “inactive” throughout. The Potency result in assay [8], in assay [12] and in assay [13] was “inactive” in each case. The call in [2] and in assay [3] was inactive.
As to `CNC(=O)O/N=C/C(C)(C)S(C)(=O)=O`, the Potency result in assay [1], in assay [4], in assay [5], in [6], in assay [7] and in assay [8] was “inactive” in each case. The Potency entry in assay [9] and in assay [10] was “inactive” each time. In addition, the result in assay [2] and in assay [3] was inactive.
Turning to `Cl/C=C/Cl`, the Potency entry in assay [1], in assay [4], in assay [5], in [6], in [7] and in assay [8] was “inactive” each time. Besides, the Potency result in assay [11] was “inactive”. Also, the call in [2] and in [3] was inactive.
With `COC(C)(C)CCCC(C)C/C=C/C(C)=C/C(=O)OC(C)C` (configuration not stated), the Potency result in assay [1], in assay [4], in assay [5], in assay [6], in assay [7] and in assay [8] was “inactive” throughout. Besides, the Potency entry in assay [9], in [10], in assay [11], in assay [12] and in assay [13] was “inactive” throughout. Further, the outcome in [2] and in [3] was inactive.
Consider `Cc1cc(O)ccc1Cl`, for which the Potency entry in assay [1] was “inactive and 12.3 µM (active)”. Moreover, the call in assay [2] and in assay [3] was inactive. Besides, the Potency result in [4], in assay [5], in assay [6], in assay [7], in assay [14] and in assay [8] was “inactive” throughout. The Potency entry in assay [11], in assay [12] and in assay [13] was “inactive” each time.
Take `N#CN=C(N)N`: the Potency entry in [1], in assay [4], in [5], in [6], in [7] and in [8] was “inactive” each time. In addition, the Potency entry in assay [9], in [10] and in [11] was “inactive” in each case. The result in assay [2] and in [3] was inactive.
On to `Cc1cccc(C)c1N`, for which the Potency result in [1], in assay [4], in assay [5], in assay [6], in assay [7] and in assay [8] was “inactive” each time. Further, the outcome in assay [2] and in assay [3] was inactive.
Consider `CCCCC(CC)C(=O)Cl` (configuration not stated), for which the Potency result in assay [1], in [4], in assay [5], in [6], in assay [7] and in assay [8] was “inactive” each time. Moreover, the Potency entry in assay [9], in assay [10] and in [11] was “inactive” throughout. The compound was called inactive in assay [2] and in assay [3].
`CCSC(=O)N1CCCCCC1`: the Potency result in [1], in assay [4], in assay [5], in [6], in [7] and in assay [8] was “inactive” throughout. The Potency entry in assay [10], in assay [12] and in [13] was “inactive” throughout. Further, the outcome in assay [2] and in assay [3] was inactive. Moreover, the Potency in [9] was 26.5 µM (active) and inactive.
Turning to `ClC(Cl)c1ccccc1`, the Potency entry in assay [1], in assay [4], in assay [5], in [6], in assay [7] and in assay [8] was “inactive” each time. The Potency result in assay [9], in assay [10], in assay [12] and in [13] was “inactive” in each case. Besides, the compound was called inactive in assay [2] and in assay [3].
With `ClCCOCCCl`, the Potency result in assay [1], in [4], in assay [5], in [6], in [7] and in [8] was “inactive” in each case. Besides, the Potency result in assay [11] was “inactive”. For the same compound, the outcome in assay [2] and in [3] was inactive.
As to `CNc1cnn(-c2cccc(C(F)(F)F)c2)c(=O)c1Cl`, the Potency result in assay [1], in assay [4], in assay [6], in assay [8], in [9] and in assay [11] was “inactive” each time. Moreover, the call in assay [2] and in [3] was inactive. For the same compound, the Potency in assay [5] is 4.17 µM (active) and 5.45 µM (active); in assay [7] it was 34.3 µM (active) and 39.9 µM (active); in [10], 16.6 µM (active) and 24.3 µM (active).

Values taken from PubChem BioAssay (Tox21).
